Results: PubChem BioAssay AID1159580 (chemical genetic matrix, 2015)
Among all 5,500 compounds or so, about 2,000 (36%) were called active. Another 18% or so got no clear call; they are omitted. Rule as the data show it: active = normalized growth mostly below about 0.91 (no sharp cut-off); inconclusive = no clear call, values can overlap the other calls; inactive = mostly above about 0.92. Some of the results follow.

Test: chemical genetic growth profiling, strain panel (AID 1159580);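 also: tested at 20 µM; growth read once vehicle control cultures reached saturation at 30 °C; 1 = growth at the plate median or of vehicle wells; lower values mean less growth of the strain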
Conditions: growth OD

Measured: normalized growth

c1cncc(C2CCCCN2)c1 (configuration not stated)
inactive: S. cerevisiae deletion strains, locus YJR066W, strain TOR1, stronger effect = lower value 0.974 | S. cerevisiae deletion strains, locus YJR075W, strain HOC1, stronger effect = lower value 1.03 | S. cerevisiae deletion strains, locus YKL009W, strain mrt4, stronger effect = lower value 0.992 | S. cerevisiae deletion strains, locus YKL068W, stronger effect = lower value 1 | S. cerevisiae deletion strains, locus YKL085W, strain MDH1 (second series), stronger effect = lower value 0.998 | S. cerevisiae deletion strains, locus YKL085W, strain MDH1, stronger effect = lower value 0.998 | S. cerevisiae deletion strains, locus YKL160W, strain elf1, stronger effect = lower value 0.992 | S. cerevisiae deletion strains, locus YKL190W, strain CNB1, stronger effect = lower value 0.99 | S. cerevisiae deletion strains, locus YKR001C, strain vps1, stronger effect = lower value 0.986 | S. cerevisiae deletion strains, locus YKR026C, strain gcn3, stronger effect = lower value 0.996 | S. cerevisiae deletion strains, locus YKR091W, strain srl3, stronger effect = lower value 0.988 | S. cerevisiae deletion strains, locus YLL001W, strain dnm1, stronger effect = lower value 0.993 | S. cerevisiae deletion strains, locus YLL026W, stronger effect = lower value 0.996 | S. cerevisiae deletion strains, locus YLL041C, strain sdh2, stronger effect = lower value 0.991 | S. cerevisiae deletion strains, locus YLR027C, strain aat2, stronger effect = lower value 0.999 | S. cerevisiae deletion strains, locus YLR039C, strain RIC1, stronger effect = lower value 1.07 | S. cerevisiae deletion strains, locus YLR058C, strain SHM2, stronger effect = lower value 1.01 | S. cerevisiae deletion strains, locus YLR102C, strain apc9, stronger effect = lower value 1 | S. cerevisiae deletion strains, locus YLR113W, strain HOG1, stronger effect = lower value 0.997 | S. cerevisiae deletion strains, locus YLR221C, strain rsa3, stronger effect = lower value 0.991 | S. cerevisiae deletion strains, locus YLR258W, strain gsy2, stronger effect = lower value 1.02 | S. cerevisiae deletion strains, locus YLR262C, strain YPT6 (second series), stronger effect = lower value 0.986 | S. cerevisiae deletion strains, locus YLR262C, strain YPT6, stronger effect = lower value 1.06 | S. cerevisiae deletion strains, locus YLR268W, strain sec22, stronger effect = lower value 0.968 | S. cerevisiae deletion strains, locus YLR320W, strain mms22, stronger effect = lower value 0.981 | S. cerevisiae deletion strains, locus YLR330W, strain CHS5, stronger effect = lower value 1.03 | S. cerevisiae deletion strains, locus YLR342W, strain FKS1 (second series), stronger effect = lower value 1.02 | S. cerevisiae deletion strains, locus YLR342W, strain FKS1, stronger effect = lower value 0.986 | S. cerevisiae deletion strains, locus YLR357W, strain rsc2, stronger effect = lower value 0.959 | S. cerevisiae deletion strains, locus YLR370C, strain arc18, stronger effect = lower value 0.988 | S. cerevisiae deletion strains, locus YLR371W, strain rom2, stronger effect = lower value 0.985 | S. cerevisiae deletion strains, locus YLR384C, strain iki3, stronger effect = lower value 0.98 | S. cerevisiae deletion strains, locus YLR418C, strain cdc73, stronger effect = lower value 0.995 | S. cerevisiae deletion strains, locus YML016C, strain PPZ1, stronger effect = lower value 1.02 | S. cerevisiae deletion strains, locus YML032C, strain rad52, stronger effect = lower value 1.01 | S. cerevisiae deletion strains, locus YML120C, strain ndi1, stronger effect = lower value 0.998 | S. cerevisiae deletion strains, locus YML124C, strain tub3, stronger effect = lower value 0.998 | S. cerevisiae deletion strains, locus YMR058W, strain fet3, stronger effect = lower value 0.993 | S. cerevisiae deletion strains, locus YMR078C, strain ctf18, stronger effect = lower value 0.999 | S. cerevisiae deletion strains, locus YMR125W, strain sto1, stronger effect = lower value 0.981 | S. cerevisiae deletion strains, locus YMR129W, stronger effect = lower value 0.99 | S. cerevisiae deletion strains, locus YMR205C, strain PFK2, stronger effect = lower value 1.02 | S. cerevisiae deletion strains, locus YMR223W, strain ubp8, stronger effect = lower value 1.01 | S. cerevisiae deletion strains, locus YMR231W, strain pep5, stronger effect = lower value 0.981 | S. cerevisiae deletion strains, locus YMR307W, strain GAS1, stronger effect = lower value 1.11 | S. cerevisiae deletion strains, locus YNL067W, strain RPL9B, stronger effect = lower value 1.01 | S. cerevisiae deletion strains, locus YNL071W, strain lat1, stronger effect = lower value 0.998 | S. cerevisiae deletion strains, locus YNL153C, strain GIM3, stronger effect = lower value 1.02 | S. cerevisiae deletion strains, locus YNL183C, strain NPR1, stronger effect = lower value 0.965 | S. cerevisiae deletion strains, locus YNL209W, strain ssb2, stronger effect = lower value 0.991 | S. cerevisiae deletion strains, locus YNL233W, strain BNI4, stronger effect = lower value 1.03 | S. cerevisiae deletion strains, locus YNL248C, strain rpa49, stronger effect = lower value 0.987 | S. cerevisiae deletion strains, locus YNL250W, strain rad50, stronger effect = lower value 1.01 | S. cerevisiae deletion strains, locus YNL271C, strain bni1, stronger effect = lower value 0.996 | S. cerevisiae deletion strains, locus YNL298W, strain CLA4, stronger effect = lower value 0.988 | S. cerevisiae deletion strains, locus YNL307C, strain MCK1, stronger effect = lower value 0.997 | S. cerevisiae deletion strains, locus YNL322C, strain KRE1 (second series), stronger effect = lower value 0.985 | S. cerevisiae deletion strains, locus YNR049C, strain mso1, stronger effect = lower value 0.99 | S. cerevisiae deletion strains, locus YNR052C, strain pop2, stronger effect = lower value 0.995 | S. cerevisiae deletion strains, locus YOL012C, strain htz1 0.806 | S. cerevisiae deletion strains, locus YOL147C, strain pex11, stronger effect = lower value 0.991 | S. cerevisiae deletion strains, locus YOR001W, strain rrp6, stronger effect = lower value 0.994 | S. cerevisiae deletion strains, locus YOR061W, strain CKA2, stronger effect = lower value 1.01 | S. cerevisiae deletion strains, locus YOR069W, strain VPS5, stronger effect = lower value 0.993 | S. cerevisiae deletion strains, locus YOR070C, strain gyp1, stronger effect = lower value 0.978 | S. cerevisiae deletion strains, locus YOR080W, strain dia2, stronger effect = lower value 0.982 | S. cerevisiae deletion strains, locus YOR083W, strain WHI5, stronger effect = lower value 1 | S. cerevisiae deletion strains, locus YOR106W, strain vam3, stronger effect = lower value 0.997 | S. cerevisiae deletion strains, locus YOR136W, strain idh2, stronger effect = lower value 0.978 | S. cerevisiae deletion strains, locus YOR144C, strain elg1, stronger effect = lower value 0.996 | S. cerevisiae deletion strains, locus YOR184W, strain ser1, stronger effect = lower value 1 | S. cerevisiae deletion strains, locus YOR231W, strain MKK1, stronger effect = lower value 1 | S. cerevisiae deletion strains, locus YOR265W, strain rbl2, stronger effect = lower value 1.01 | S. cerevisiae deletion strains, locus YOR270C, strain vph1, stronger effect = lower value 1 | S. cerevisiae deletion strains, locus YOR290C, strain snf2, stronger effect = lower value 1 | S. cerevisiae deletion strains, locus YOR316C, strain cot1, stronger effect = lower value 0.998 | S. cerevisiae deletion strains, locus YPL051W, strain arl3, stronger effect = lower value 1.01 | S. cerevisiae deletion strains, locus YPL078C, strain atp4, stronger effect = lower value 0.994 | S. cerevisiae deletion strains, locus YPL106C, strain sse1, stronger effect = lower value 0.972 | S. cerevisiae deletion strains, locus YPL240C, strain hsp82, stronger effect = lower value 0.992 | S. cerevisiae deletion strains, locus YPL256C, strain CLN2, stronger effect = lower value 0.997 | S. cerevisiae deletion strains, locus YPR119W, strain clb2, stronger effect = lower value 0.989 | S. cerevisiae deletion strains, locus YPR141C, strain kar3, stronger effect = lower value 1 | S. cerevisiae deletion strains, locus YPR163C, strain tif3, stronger effect = lower value 0.99 | S. cerevisiae deletion strains, locus YPR167C, strain met16, stronger effect = lower value 0.999 | S. cerevisiae deletion strains, strain wtn01, stronger effect = lower value 0.957 | S. cerevisiae strains, strain wild type, stronger effect = lower value 1.01
